# What was measured:
# Experiment in all cases: DAPPL (digital affinity profiling via proximity ligation, sequencing); 10 mM Tris-HCl pH 7.5, 50 mM NaCl, 1 mM DTT, 4% glycerol, room temperature, 30 min; GST-TFs on glutathione beads, 16-mer random dsDNA library, 0.1% formaldehyde crosslink after washing; high values mean tight binding
# [1] = target: T1, FLI1 (Homo sapiens, UniProt Q01543 1-452); settings: protein: recombinant; tags: N-terminal GST; dsDNA, one strand shown
# T1 sequence: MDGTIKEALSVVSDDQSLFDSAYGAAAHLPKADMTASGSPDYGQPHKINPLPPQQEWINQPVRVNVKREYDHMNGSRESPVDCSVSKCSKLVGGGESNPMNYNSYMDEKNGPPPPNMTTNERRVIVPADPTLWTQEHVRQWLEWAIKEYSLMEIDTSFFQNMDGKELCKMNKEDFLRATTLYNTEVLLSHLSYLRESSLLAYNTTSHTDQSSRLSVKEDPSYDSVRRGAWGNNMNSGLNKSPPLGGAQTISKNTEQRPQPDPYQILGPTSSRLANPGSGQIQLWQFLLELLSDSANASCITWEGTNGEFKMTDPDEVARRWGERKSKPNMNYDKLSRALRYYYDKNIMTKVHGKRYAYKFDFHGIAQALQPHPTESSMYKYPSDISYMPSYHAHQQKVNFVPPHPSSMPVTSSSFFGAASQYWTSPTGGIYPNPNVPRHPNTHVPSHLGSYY
# Procedure, shortened: (§1)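 A tag-only sample was pooled with DNA-barcoded human transcription factors that had been expressed in yeast as GST fusions and captured on glutathione beads. The pools were incubated for 30 min at room temperature with 200 nmole of a random double-stranded 16-mer DNA library in Tris/NaCl/DTT/glycerol buffer, then washed, crosslinked with 0.1% formaldehyde, proximity-ligated (BsaI/T4 ligase, 1 h, 37 °C), PCR-amplified and sequenced on an Illumina NextSeq500. Binding signal is each hexamer's read frequency for a factor divided by its frequency for the tag-only sample.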
# [2] = target: T2, ELK1 (Homo sapiens, UniProt P19419 1-428); settings: protein: recombinant; tags: N-terminal GST; dsDNA, one strand shown
# T2 sequence: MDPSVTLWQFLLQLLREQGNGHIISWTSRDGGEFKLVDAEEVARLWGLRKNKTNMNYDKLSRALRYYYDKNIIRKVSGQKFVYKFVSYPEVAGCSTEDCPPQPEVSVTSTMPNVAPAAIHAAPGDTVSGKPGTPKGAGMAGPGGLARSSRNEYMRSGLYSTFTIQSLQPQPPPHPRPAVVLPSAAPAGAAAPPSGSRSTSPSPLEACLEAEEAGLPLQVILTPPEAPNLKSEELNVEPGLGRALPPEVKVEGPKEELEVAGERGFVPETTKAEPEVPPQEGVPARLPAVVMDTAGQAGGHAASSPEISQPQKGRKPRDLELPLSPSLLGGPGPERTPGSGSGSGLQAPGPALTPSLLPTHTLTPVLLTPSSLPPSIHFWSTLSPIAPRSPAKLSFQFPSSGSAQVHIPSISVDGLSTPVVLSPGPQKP
# Procedure, shortened: as §1
# [3] = target: T3, GABPA (Homo sapiens, UniProt Q06546 1-454); settings: protein: recombinant; tags: N-terminal GST; dsDNA, one strand shown
# T3 sequence: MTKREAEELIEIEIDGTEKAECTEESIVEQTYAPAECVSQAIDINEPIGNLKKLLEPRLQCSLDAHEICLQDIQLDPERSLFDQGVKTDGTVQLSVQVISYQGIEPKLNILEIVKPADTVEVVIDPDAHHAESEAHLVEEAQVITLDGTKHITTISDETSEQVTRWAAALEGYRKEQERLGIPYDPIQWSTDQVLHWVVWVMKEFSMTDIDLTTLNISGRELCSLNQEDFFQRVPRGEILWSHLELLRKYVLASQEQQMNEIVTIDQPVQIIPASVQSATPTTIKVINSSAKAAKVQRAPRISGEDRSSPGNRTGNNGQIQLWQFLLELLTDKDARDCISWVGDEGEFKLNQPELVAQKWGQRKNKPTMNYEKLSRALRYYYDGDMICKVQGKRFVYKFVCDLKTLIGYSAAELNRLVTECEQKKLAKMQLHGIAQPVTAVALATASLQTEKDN
# Procedure, shortened: as §1
# [4] = target: T4, ERG (Homo sapiens, UniProt P11308 1-479); settings: protein: recombinant; tags: N-terminal GST; dsDNA, one strand shown
# T4 sequence: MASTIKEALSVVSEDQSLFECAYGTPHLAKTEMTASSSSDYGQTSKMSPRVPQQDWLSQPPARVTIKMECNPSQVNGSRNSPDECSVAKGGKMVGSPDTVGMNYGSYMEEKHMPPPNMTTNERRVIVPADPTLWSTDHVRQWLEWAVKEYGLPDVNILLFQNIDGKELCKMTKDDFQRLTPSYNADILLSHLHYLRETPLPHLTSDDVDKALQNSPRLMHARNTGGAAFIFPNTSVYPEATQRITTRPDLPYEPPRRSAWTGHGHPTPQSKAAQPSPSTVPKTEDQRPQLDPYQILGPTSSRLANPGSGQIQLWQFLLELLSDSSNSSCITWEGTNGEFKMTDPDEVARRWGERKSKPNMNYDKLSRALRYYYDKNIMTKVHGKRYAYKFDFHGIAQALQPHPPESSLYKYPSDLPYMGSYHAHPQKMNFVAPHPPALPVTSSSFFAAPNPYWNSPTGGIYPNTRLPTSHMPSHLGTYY
# Procedure, shortened: as §1
# [5] = target: ELF1 (Homo sapiens, UniProt P32519 1-619); settings: protein: recombinant; tags: N-terminal GST; dsDNA, one strand shown
# Procedure, shortened: as §1
# [6] = target: T5, EHF (Homo sapiens, UniProt Q9NZC4 1-300); settings: protein: recombinant; tags: N-terminal GST; dsDNA, one strand shown
# T5 sequence: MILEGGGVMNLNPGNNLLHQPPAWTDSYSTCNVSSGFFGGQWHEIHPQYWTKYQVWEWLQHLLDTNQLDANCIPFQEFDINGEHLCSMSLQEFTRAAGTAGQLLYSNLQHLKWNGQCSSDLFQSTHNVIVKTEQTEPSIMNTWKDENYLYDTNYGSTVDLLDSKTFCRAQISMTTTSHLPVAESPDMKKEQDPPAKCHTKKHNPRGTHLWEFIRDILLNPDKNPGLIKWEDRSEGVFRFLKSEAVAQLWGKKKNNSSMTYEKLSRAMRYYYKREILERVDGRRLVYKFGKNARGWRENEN
# Procedure, shortened: as §1
# [7] = target: SPI1 (Homo sapiens, UniProt P17947 1-270); settings: protein: recombinant; tags: N-terminal GST; dsDNA, one strand shown
# Procedure, shortened: as §1
# [8] = target: SPIB (Homo sapiens, UniProt Q01892 1-262); settings: protein: recombinant; tags: N-terminal GST; dsDNA, one strand shown
# Procedure, shortened: as §1
# [9] = target: T6, ELK3 (Homo sapiens, UniProt P41970 1-407); settings: protein: recombinant; tags: N-terminal GST; dsDNA, one strand shown
# T6 sequence: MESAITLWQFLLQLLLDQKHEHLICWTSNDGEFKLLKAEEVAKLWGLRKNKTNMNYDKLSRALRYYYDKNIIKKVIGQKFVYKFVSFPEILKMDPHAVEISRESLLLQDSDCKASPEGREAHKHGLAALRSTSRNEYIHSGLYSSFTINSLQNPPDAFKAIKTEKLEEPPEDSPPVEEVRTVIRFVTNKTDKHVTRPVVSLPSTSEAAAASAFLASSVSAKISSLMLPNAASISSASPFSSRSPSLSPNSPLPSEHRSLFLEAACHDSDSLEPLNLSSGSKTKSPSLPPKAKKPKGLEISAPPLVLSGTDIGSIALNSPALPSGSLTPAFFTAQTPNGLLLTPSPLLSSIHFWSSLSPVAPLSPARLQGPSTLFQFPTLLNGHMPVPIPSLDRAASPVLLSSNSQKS
# Procedure, shortened: as §1
# [10] = target: T7, FEV (Homo sapiens, UniProt Q99581 1-238); settings: protein: recombinant; tags: N-terminal GST; dsDNA, one strand shown
# T7 sequence: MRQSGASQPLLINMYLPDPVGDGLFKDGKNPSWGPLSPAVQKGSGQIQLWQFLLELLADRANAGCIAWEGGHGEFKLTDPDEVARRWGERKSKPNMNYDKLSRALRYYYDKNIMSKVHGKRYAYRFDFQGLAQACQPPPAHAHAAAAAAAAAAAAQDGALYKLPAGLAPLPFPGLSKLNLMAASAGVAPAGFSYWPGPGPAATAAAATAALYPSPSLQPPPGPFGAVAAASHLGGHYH
# Procedure, shortened: as §1
# [11] = target: ETV5 (Homo sapiens, UniProt P41161 1-510); settings: protein: recombinant; tags: N-terminal GST; dsDNA, one strand shown
# Procedure, shortened: as §1
# [12] = target: HSF1 (Homo sapiens, UniProt Q00613 1-529); settings: protein: recombinant; tags: N-terminal GST; chain copies: 3; dsDNA, one strand shown
# Procedure, shortened: as §1
# [13] = target: T8, SPIC (Homo sapiens, UniProt Q8N5J4 1-248); settings: protein: recombinant; tags: N-terminal GST; dsDNA, one strand shown
# T8 sequence: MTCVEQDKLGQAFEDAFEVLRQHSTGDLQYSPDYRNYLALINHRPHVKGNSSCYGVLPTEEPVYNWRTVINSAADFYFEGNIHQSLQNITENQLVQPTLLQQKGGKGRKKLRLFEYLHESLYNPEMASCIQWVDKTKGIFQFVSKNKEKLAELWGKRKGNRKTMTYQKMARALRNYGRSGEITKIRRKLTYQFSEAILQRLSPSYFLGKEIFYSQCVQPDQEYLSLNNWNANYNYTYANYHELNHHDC
# Procedure, shortened: as §1
# [14] = target: ELF4 (Homo sapiens, UniProt Q99607 1-663); settings: protein: recombinant; tags: N-terminal GST; dsDNA, one strand shown
# Procedure, shortened: as §1
# [15] = target: T9, ELK4 (Homo sapiens, UniProt P28324-2 1-405); settings: protein: recombinant; tags: N-terminal GST; dsDNA, one strand shown
# T9 sequence: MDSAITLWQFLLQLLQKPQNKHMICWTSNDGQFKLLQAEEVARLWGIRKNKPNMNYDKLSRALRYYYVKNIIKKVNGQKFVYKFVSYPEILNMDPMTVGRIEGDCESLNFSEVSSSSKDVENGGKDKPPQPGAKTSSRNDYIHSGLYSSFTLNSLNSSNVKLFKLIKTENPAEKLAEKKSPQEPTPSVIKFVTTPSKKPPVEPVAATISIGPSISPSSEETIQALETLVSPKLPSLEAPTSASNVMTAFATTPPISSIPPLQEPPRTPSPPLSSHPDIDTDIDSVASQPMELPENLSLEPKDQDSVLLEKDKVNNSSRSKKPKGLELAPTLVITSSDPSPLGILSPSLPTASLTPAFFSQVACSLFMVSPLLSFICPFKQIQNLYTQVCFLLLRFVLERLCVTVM
# Procedure, shortened: as §1
# [16] = target: T10, ETV2 (Homo sapiens, UniProt O00321 1-342); settings: protein: recombinant; tags: N-terminal GST; dsDNA, one strand shown
# T10 sequence: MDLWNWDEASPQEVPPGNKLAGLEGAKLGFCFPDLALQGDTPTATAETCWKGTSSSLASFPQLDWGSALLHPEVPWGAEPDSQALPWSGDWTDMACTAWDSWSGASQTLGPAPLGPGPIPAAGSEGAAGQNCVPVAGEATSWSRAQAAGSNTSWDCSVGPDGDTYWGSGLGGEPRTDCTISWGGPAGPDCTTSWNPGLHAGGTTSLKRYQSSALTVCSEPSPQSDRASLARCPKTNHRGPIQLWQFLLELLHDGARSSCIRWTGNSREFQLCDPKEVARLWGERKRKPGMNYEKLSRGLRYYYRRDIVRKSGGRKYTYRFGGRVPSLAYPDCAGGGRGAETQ
# Procedure, shortened: as §1
# [17] = target: T11, ELF3 (Homo sapiens, UniProt P78545 1-371); settings: protein: recombinant; tags: N-terminal GST; dsDNA, one strand shown
# T11 sequence: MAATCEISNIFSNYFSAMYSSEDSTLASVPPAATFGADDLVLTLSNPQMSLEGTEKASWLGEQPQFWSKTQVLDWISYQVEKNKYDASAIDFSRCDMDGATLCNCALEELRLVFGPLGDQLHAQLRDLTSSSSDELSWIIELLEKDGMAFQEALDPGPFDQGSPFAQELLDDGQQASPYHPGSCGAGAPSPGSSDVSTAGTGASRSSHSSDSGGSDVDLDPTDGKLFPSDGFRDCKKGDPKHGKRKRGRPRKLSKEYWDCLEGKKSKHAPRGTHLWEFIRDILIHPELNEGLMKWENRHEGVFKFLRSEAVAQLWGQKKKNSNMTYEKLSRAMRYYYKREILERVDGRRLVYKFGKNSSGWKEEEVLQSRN
# Procedure, shortened: as §1
# [18] = target: CRX (Homo sapiens, UniProt O43186 1-299); settings: protein: recombinant; tags: N-terminal GST; dsDNA, one strand shown
# Procedure, shortened: as §1
# [19] = target: ETV1 (Homo sapiens, UniProt P50549 1-477); settings: protein: recombinant; tags: N-terminal GST; dsDNA, one strand shown
# Procedure, shortened: as §1
# Sequence of HSF1 (Q00613 whole entry): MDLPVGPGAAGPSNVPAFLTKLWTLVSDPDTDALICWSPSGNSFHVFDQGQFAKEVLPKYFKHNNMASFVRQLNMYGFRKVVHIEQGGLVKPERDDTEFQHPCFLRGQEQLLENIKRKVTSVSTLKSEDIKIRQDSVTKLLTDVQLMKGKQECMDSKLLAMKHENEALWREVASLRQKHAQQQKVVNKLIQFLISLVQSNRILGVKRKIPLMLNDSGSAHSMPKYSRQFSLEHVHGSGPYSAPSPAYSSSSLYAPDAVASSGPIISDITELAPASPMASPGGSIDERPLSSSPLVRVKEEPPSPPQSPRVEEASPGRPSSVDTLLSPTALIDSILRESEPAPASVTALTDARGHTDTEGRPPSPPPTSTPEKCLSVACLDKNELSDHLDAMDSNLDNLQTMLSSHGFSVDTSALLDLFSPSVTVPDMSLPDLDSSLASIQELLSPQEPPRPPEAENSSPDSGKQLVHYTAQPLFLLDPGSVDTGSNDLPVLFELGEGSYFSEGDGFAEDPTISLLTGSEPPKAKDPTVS
# Sequence of CRX (O43186 whole entry): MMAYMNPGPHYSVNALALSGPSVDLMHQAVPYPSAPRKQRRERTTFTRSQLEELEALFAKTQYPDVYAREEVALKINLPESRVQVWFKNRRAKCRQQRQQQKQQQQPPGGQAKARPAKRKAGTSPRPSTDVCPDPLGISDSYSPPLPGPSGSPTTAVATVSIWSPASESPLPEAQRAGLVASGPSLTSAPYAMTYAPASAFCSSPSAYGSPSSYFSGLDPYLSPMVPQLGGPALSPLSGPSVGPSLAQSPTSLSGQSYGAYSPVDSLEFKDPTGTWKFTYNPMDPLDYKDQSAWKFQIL
# Sequence of ETV1 (P50549 whole entry): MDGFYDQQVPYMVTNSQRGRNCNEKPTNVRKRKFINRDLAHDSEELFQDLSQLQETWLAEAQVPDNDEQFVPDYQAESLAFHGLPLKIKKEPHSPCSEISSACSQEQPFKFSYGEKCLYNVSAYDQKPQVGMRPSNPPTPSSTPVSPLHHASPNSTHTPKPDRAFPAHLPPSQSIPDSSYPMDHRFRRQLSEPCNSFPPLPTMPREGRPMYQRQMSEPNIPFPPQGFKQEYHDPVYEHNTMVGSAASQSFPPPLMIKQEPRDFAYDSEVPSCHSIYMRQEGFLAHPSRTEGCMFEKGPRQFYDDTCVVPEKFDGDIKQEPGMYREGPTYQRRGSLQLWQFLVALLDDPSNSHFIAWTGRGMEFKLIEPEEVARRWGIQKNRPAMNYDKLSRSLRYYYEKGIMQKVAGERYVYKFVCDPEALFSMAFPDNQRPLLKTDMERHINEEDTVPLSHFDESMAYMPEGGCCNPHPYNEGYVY
# Sequence of ELF1 (P32519 whole entry): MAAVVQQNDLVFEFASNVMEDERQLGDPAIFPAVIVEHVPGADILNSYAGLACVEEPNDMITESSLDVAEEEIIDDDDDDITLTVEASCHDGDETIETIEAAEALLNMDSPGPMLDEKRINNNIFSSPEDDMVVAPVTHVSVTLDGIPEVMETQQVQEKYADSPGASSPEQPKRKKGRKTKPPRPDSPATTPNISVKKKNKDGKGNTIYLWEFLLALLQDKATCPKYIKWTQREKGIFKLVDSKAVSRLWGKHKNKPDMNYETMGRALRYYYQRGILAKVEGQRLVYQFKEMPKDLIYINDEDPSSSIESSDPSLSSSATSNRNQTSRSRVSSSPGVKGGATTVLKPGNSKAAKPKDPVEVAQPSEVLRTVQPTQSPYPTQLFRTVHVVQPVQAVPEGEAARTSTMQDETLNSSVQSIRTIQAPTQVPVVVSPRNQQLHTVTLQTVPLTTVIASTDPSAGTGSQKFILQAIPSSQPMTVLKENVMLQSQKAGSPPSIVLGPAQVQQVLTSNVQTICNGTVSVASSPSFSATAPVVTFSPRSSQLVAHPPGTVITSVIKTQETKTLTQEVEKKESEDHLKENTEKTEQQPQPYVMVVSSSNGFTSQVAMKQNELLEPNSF
# Sequence of ELF4 (Q99607 whole entry): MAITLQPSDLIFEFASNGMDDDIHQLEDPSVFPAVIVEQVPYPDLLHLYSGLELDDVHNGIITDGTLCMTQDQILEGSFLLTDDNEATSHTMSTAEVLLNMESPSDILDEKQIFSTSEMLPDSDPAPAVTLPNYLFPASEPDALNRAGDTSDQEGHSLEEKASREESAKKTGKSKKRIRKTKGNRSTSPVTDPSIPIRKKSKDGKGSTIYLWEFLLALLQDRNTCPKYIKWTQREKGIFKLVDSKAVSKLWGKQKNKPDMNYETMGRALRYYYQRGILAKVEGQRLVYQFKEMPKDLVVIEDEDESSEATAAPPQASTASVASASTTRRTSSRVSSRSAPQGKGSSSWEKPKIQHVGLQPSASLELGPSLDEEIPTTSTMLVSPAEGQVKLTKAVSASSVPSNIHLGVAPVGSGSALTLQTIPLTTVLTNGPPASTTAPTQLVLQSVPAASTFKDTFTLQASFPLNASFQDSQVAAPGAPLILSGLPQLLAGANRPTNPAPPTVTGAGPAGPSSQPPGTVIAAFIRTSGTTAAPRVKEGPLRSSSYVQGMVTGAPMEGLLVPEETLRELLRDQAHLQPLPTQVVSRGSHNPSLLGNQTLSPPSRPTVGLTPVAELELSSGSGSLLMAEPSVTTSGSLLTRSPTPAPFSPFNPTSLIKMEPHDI
# Sequence of ETV5 (P41161 whole entry): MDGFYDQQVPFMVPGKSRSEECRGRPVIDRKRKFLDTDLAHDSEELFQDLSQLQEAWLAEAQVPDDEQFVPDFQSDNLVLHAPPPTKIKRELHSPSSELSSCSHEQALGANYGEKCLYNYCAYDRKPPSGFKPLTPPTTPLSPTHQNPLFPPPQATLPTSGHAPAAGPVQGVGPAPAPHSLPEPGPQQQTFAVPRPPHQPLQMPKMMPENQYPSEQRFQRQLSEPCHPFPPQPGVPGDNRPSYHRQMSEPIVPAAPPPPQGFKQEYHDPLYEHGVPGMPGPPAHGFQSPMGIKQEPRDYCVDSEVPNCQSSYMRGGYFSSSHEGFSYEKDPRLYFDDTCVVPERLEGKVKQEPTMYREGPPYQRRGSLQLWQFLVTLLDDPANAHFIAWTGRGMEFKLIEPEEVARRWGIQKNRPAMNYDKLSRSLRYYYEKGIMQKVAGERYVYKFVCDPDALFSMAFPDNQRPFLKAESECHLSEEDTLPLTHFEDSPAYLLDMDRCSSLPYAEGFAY
# Sequence of SPIB (Q01892 whole entry): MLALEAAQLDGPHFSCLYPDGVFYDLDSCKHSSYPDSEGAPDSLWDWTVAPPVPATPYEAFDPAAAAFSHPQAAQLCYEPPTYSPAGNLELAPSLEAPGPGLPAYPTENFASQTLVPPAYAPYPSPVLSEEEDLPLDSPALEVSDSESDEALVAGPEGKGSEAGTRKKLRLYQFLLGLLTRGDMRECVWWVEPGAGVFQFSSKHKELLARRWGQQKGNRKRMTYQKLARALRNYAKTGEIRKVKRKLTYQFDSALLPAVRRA
sequence,measurement,setting,value
ACCTTC,binding signal,[1],"1.8 fold enrichment (6-mer frequency, TF over GST control)"
same,binding signal,[2],"1.94 fold enrichment (6-mer frequency, TF over GST control)"
same,binding signal,[3],"1.79 fold enrichment (6-mer frequency, TF over GST control)"
same,binding signal,[4],"2.03 fold enrichment (6-mer frequency, TF over GST control)"
same,binding signal,[5],"1.92 fold enrichment (6-mer frequency, TF over GST control)"
same,binding signal,[6],"2.02 fold enrichment (6-mer frequency, TF over GST control)"
same,binding signal,[7],"1.75 fold enrichment (6-mer frequency, TF over GST control)"
same,binding signal,[8],"1.95 fold enrichment (6-mer frequency, TF over GST control)"
same,binding signal,[9],"1.8 fold enrichment (6-mer frequency, TF over GST control)"
same,binding signal,[10],"1.97 fold enrichment (6-mer frequency, TF over GST control)"
same,binding signal,[11],"1.96 fold enrichment (6-mer frequency, TF over GST control)"
same,binding signal,[12],"2.87 fold enrichment (6-mer frequency, TF over GST control)"
same,binding signal,[13],"1.66 fold enrichment (6-mer frequency, TF over GST control)"
same,binding signal,[14],"2.06 fold enrichment (6-mer frequency, TF over GST control)"
same,binding signal,[15],"2.06 fold enrichment (6-mer frequency, TF over GST control)"
same,binding signal,[16],"1.71 fold enrichment (6-mer frequency, TF over GST control)"
same,binding signal,[17],"1.95 fold enrichment (6-mer frequency, TF over GST control)"
same,binding signal,[18],"1.88 fold enrichment (6-mer frequency, TF over GST control)"
same,binding signal,[19],"1.98 fold enrichment (6-mer frequency, TF over GST control)"
